Source: PubChem BioAssay AID651650 (Sanford-Burnham Center for Chemical Genomics, 2012)

Biological target: Neuropilin-1 (Homo sapiens) (UniProt O14786)
Assay: NRP-1 b1b2 CendR peptide binding inhibitors, dose response, biochemical, FP and AlphaScreen panel (AID 651650)
Conditions: NRP-1 b1b2 / RPARPAR peptide binding, FP or AlphaScreen; run 1, at 100 µM (top of the series)

Chain of Neuropilin-1 (Homo sapiens) (O14786 whole entry, looked up): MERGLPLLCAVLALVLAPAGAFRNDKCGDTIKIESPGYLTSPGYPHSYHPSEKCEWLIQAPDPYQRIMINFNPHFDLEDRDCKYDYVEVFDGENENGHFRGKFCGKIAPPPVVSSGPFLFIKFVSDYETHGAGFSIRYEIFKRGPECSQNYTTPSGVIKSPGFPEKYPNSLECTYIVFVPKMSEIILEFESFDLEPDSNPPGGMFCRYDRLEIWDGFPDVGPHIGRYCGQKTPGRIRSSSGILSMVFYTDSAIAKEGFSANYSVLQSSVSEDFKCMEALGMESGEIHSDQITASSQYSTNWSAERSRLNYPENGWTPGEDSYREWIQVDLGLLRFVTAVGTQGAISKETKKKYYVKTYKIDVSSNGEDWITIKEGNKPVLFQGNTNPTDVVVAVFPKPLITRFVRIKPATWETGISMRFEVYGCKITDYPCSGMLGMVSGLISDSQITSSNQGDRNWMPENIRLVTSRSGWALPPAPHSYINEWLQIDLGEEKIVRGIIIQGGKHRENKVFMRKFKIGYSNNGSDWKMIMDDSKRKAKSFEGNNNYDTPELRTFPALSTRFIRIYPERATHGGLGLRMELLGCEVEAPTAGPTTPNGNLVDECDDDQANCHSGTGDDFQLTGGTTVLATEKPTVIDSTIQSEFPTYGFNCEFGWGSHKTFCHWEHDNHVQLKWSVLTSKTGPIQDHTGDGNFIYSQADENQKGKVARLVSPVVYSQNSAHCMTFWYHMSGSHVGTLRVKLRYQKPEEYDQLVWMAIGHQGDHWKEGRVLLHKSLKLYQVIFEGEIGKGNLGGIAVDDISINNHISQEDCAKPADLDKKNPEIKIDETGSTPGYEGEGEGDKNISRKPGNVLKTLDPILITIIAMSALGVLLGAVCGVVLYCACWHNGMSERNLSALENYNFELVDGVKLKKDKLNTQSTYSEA

SMILES | inhibition
O=C(CSc1nc2ccccc2c(=O)n1-c1ccc(F)cc1F)Nc1ccc2c(c1)CCC2 | 21.2%
CC(C)C[C@@H](COc1ccccc1)N1CCN(CCc2ccccc2)CCC1=O | 46.6%
C[C@@H](NC(=O)c1nc[nH]c1C(=O)NCc1ccccc1)c1ccccc1 | 23.1%
CC(C)OC(=O)CSc1nnc(-c2ccccn2)n1-c1ccccc1 | -4.4%
Cc1cccc(-c2noc(CSc3ccccc3)n2)c1 | 0.214%
O=C(O)c1ccc(C(=O)Nc2cccc3ccccc23)c(C(=O)O)c1 | 76.6%
COC(=O)[C@@]1(Cc2ccc(OC)cc2)[C@H]2c3cc(C(=O)N4CCCC4)n(CCN4CCOCC4)c3C[C@H]2CN1C(=O)c1ccccc1 | 38.7%
CCOC(=O)C(NC(=O)CC(C)C)(Nc1sc(C)c(CC)c1C#N)C(F)(F)F (centres undefined) | -7.38%
CCOC(=O)Cn1c(=O)n(Cc2ccco2)c(=O)c2ccc(C(=O)NC3CCCC3)cc21 | 61%
CC1(c2ccccc2)CC(C)(C)n2c(O)c(C3=NC(=S)NC3=O)c3cccc1c32 (centres undefined) | 12.3%
COc1ccc(-c2csc(NCCc3nc4cc(C(=O)NCCCO)ccc4n3Cc3ccc(C)cc3)n2)cc1 | 90.9%
COCCNC(=O)c1cc(-c2ccccc2)nn1CC1CC(c2cccc([N+](=O)[O-])c2)=NO1 (centres undefined) | 14.3%
Cc1ccc(OCC(=O)Nc2ccc(C)c(S(=O)(=O)N3CCCCCC3)c2)c([N+](=O)[O-])n1 | 44.6%
CCOC(=O)CNc1ccc2c(c1)OCO2 | 82.2%
Cc1ccccc1OCC1Cc2c(nc(N)c(C#N)c2N)O1 (centres undefined) | -18.4%
CN(C)/C=C/c1c([N+](=O)[O-])c2ccc(O)cc2n1-c1ccccc1 | 39.4%
Cc1ccc(NC(=O)c2ccc3c(c2)OCCO3)cc1S(=O)(=O)Nc1cccc(Cl)c1 | 4.91%
CCN1C(=O)C(=O)c2cc(C)ccc21 | 13.5%
CCC(=O)Nc1nc2nc(-c3ccccc3)cc(-c3ccccc3)n2n1 | 37.2%
CC(C)COC(=O)C1C2C=CC3(CN(C(C)c4ccc(Br)cc4)C(=O)C13)O2 (centres undefined) | 60.2%

SMILES | inhibition
COCCNC(=S)N(CCc1c(C)[nH]c2ccc(F)cc12)Cc1cccs1 | 34.4%
NC1=NC[C@@H](Cc2ccc(O)cc2)N1CCCCC1CCCCC1 | 26.5%
CC(=O)Nc1ccc(NC(=O)C2CC(=O)N=C(N)S2)cc1 (centres undefined) | 95.5%
c1cc(CNc2ccc3c(c2)OCO3)ccn1 | 27.1%
CC(OC(=O)c1ccco1)C(=O)Nc1nc(-c2ccccc2)cs1 (centres undefined) | -9.71%
COc1ccc(C2CC(O)(c3ccccc3)Oc3cc(OC)ccc32)cc1 (centres undefined) | 7.29%
CCC1=C(OC(=O)N(CC)CC)N2C(=O)OC(=NCC(=O)OC)[C@]2(C)[C@H]2C1=CC[C@H]1C(=O)N(CC)C(=O)[C@H]12 | 11.6%
Cc1ccccc1S(=O)(=O)Nc1nc2ccccc2nc1NCCO | 25.8%
O=C(/C=C/c1ccccc1)c1ccccn1 | -2%
Cc1ccc(C(=O)N/C(=C\c2sccc2C)C(=O)NCc2ccco2)cc1 | 53.9%
Cc1cccc(N(CC(=O)NC2CCCC2)C(=O)CS(=O)CC(=O)Nc2ccc3c(c2)OCO3)c1C (centres undefined) | 49%
CC1(C)S[C@@H]2[C@H](NC(=O)COc3ccccc3)C(=O)N2C1C(=O)OCc1ccccc1 (some centres undefined) | 53.2%
OCCNc1ncnc2ccc(Br)cc12 | 66.8%
CCN(c1ccccc1)S(=O)(=O)c1ccc(C(=O)N(CCCN(C)C)c2nc3cc4c(cc3s2)OCO4)cc1 | 72.6%
O=c1[nH]c(Nc2ccccn2)cc2ccccc12 | 81.1%
COc1ccc(-c2[nH]ncc2CN(C)CCc2c(C)n[nH]c2C)c(F)c1 | -14.2%
COc1cccc(C(=O)N2N=C(c3ccccc3)CC2(O)C(F)(F)F)c1 (centres undefined) | 35.9%
CCCNC(=O)[C@H]1N2C(=O)c3c(ccc(OC)c3OC)C2SC1(C)C (some centres undefined) | 51.5%
Cc1ccc(C(=O)Nc2nnc([C@H]3C[C@H](O)[C@@H](CO)O3)s2)cc1 | 25.4%
